Laboratory results from PubChem BioAssay AID602143 (Vanderbilt Specialized Chemistry Center, 2011).
Unmarked numbers belong to inactive results. Calls of active or inactive are those of the source. Rule as the data show it: active = remaining activity below about 50%; inactive = the rest.

Molecular target: Phospholipase D2 (Homo sapiens) (UniProt O14939)
Experiment: cellular phospholipase D2 activity inhibition – cell-based, HEK293, single concentration (AID 602143);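 also: tested at 200 nM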
Conditions: HEK293 cellular PLD2 activity, percent of control; stronger effect = lower value

Chain of Phospholipase D2 (Homo sapiens) (O14939 whole entry, looked up): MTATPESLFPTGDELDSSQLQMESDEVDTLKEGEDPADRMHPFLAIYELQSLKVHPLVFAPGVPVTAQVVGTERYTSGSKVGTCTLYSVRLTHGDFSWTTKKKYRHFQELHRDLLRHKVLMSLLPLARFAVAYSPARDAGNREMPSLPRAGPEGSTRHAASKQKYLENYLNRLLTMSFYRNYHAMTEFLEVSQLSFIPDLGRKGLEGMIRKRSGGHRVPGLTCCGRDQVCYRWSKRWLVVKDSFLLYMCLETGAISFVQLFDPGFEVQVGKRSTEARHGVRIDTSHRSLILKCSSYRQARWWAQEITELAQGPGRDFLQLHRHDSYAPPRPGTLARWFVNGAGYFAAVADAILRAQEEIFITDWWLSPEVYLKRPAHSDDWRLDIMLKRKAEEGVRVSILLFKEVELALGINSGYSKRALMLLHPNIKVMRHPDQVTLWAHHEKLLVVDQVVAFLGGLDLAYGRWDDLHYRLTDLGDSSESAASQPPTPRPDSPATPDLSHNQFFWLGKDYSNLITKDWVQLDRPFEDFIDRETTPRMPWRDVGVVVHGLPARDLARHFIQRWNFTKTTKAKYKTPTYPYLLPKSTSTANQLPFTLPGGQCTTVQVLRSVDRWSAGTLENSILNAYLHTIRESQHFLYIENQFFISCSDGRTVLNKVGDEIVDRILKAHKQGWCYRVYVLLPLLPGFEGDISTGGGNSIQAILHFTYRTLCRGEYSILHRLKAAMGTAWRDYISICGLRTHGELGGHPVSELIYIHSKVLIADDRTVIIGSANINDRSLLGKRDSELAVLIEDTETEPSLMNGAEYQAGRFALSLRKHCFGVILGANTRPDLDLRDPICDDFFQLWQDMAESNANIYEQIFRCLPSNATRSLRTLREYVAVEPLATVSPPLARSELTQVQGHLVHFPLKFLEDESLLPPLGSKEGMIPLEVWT
Chain of Phospholipase D2 (Homo sapiens) (O14939 whole entry, looked up): as above

CN1CCC2(CCN(CCNC(=O)c3ccc4ccccc4c3)CC2)C1=O
remaining activity: 129%

O=C(CCc1ccccc1)NCCN1CCC(n2c(=O)[nH]c3ccccc32)CC1
remaining activity: 80.7%

C[C@@H](CN1CCC2(CC1)CN(S(C)(=O)=O)c1ccccc12)NC(=O)c1ccc2ccccc2c1
remaining activity: 115%

C[C@@H](CN1CCC(n2c(=O)[nH]c3cc(I)ccc32)CC1)NC(=O)C1CC1c1ccccc1 (some centres undefined)
remaining activity: 99.2%

O=C(NCCN1CCC(n2c(=O)[nH]c3ccccc32)CC1)NCc1cccc(F)c1
remaining activity: 101%

COc1cccc(N2CCN(CCNC(=O)c3ccc(Cl)cc3)CC2)c1
remaining activity: 109%

O=C(NCCN1CCC(C(=O)NCC2CC2)CC1)c1ccc2ccccc2c1
remaining activity: 108%

O=C(NCCN1CCC(n2c(=O)[nH]c3ccc(F)cc32)CC1)c1cccc2c1C(=O)c1ccccc1-2
remaining activity: 0% (active)

C[C@@H](CN1CCC(n2c(=O)[nH]c3cc(-c4cccnc4)ccc32)CC1)NC(=O)[C@H]1C[C@@H]1c1ccccc1
remaining activity: 72.1%

C[C@@H](CN1CCC2(CC1)CCN(C)C2=O)NC(=O)c1ccc2ccccc2c1
remaining activity: 135%

O=C(NCCN1CCC(C(=O)Nc2ccccc2)CC1)c1ccc2ccccc2c1
remaining activity: 106%

C[C@@H](CN1CCC(n2nnc3cc(C(F)(F)F)ccc32)CC1)NC(=O)c1cnc2ccccc2c1
remaining activity: 86.9%

Cc1ccc(C(=O)NCCN2CCN(c3ncccn3)CC2)cc1
remaining activity: 85.6%

O=C(NCCN1CCC(n2c(=O)[nH]c3ccccc32)CC1)c1ccc2ccc3c4c2c1CC=C4CC=C3
remaining activity: 79.2%
